Data as given in PubChem BioAssay (NCI).
This is part of a sample that, as a whole, favours compounds with a hit. Of some 83,000 tested, about 20% had one in any assay.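 Compound tested at a single concentration for 48 hours in 96-well plates; a percent growth value below 10 was scored as active.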 Unmarked numbers belong to inactive results. Calls of active or inactive are those of the source.

Legend:
Test in all cases: NCI-60 one-dose screen, 48 h (100 = growth as untreated, 0 = no growth, -100 = all killed)
Settings in all cases: 10 µM unless noted
SK-MEL-2 melanoma = test system: SK-MEL-2 melanoma
EKVX NSCLC = test system: EKVX NSCLC
SN12C renal = test system: SN12C renal
UO-31 renal = test system: UO-31 renal
TK-10 renal = test system: TK-10 renal
ACHN renal = test system: ACHN renal
CAKI-1 renal = test system: CAKI-1 renal
A498 renal = test system: A498 renal
CCRF-CEM leukemia = test system: CCRF-CEM leukemia
MOLT-4 leukemia = test system: MOLT-4 leukemia

SMILES | growth (SK-MEL-2 melanoma) | growth (EKVX NSCLC) | growth (SN12C renal) | growth (UO-31 renal) | growth (TK-10 renal) | growth (ACHN renal) | growth (CAKI-1 renal) | growth (A498 renal) | growth (CCRF-CEM leukemia) | growth (MOLT-4 leukemia)
C=C1CCC2C3(C)COC(c4ccccc4)OC3CCC2(C)C1C/C=C1/C(=O)OCC1OC(C)=O (stereo not given) | 95.1% | 104% | 80.6% | 81.6% | 56.8% | 92.4% | 106% | 103% | 2.16% (active) | 77.1%
O=C(/C=C/c1ccc([N+](=O)[O-])cc1)c1ccc2c3c(cccc13)CC2 | -24.8% (active) | 87.3% | 89.8% | 19.2% | 107% | 99.1% | 72.1% | -63.2% (active) | 35.5% | 62.7%
NC(=N\N=C/Cc1ccccc1)/C(N)=N\N=C\Cc1ccccc1 | 108% | 110% | 102% | 91.2% | 110% | 94.8% | 102% | 90.1% | 95.8% | 100%
O=C(CC(C(=O)c1ccccc1)N1CCN(Cc2ccccc2)CC1)c1ccccc1 (stereo not given) | 104% | 120% | 99.3% | 80% | 96.6% | 41.8% | 73.5% | 74.6% | 8.48% (active) | 49.5%
O=C(Nc1cccc(Cl)c1)Nc1cccc(Cl)c1 | 114% | 72.5% | 85.2% | 72.7% | 74.3% | 59.2% | 78.2% | 59.5% | 38.8% | 51.6%
O=C(Nc1ccccc1OC(=O)c1ccccc1)c1ccccc1 | 83.1% | 110% | 69.6% | 77.4% | 101% | 98.9% | 91.5% | 81.4% | 27.1% | 26.2%
O=C(C(=O)c1cc(Br)ccc1O)c1cc(Br)ccc1O | 28.4% | 88.2% | 59.4% | 24.8% | 61.4% | 55.8% | 50% | 93.5% | 53.2% | 37.6%
CCOC(=O)OCC(=O)[C@@]1(O)CC[C@H]2[C@@H]3CCC4=CC(=O)CC[C@]4(C)[C@H]3[C@@H](O)C[C@@]21C | 102% | 85.4% | 87.2% | 76.2% | 96.4% | 99.3% | 90.9% | 98.8% | 84.6% | 93.2%
COc1ccc(-c2ccc(O)c(C(=O)/C=C/c3cc(OC)c(OC)c(OC)c3)c2)cc1 | 84.4% | 79.8% | 94.6% | 59.7% | 103% | 85.7% | 86.5% | 124% | 24.2% | 34.3%
Fc1ccc(-c2nn3c(-c4cc(C(F)(F)F)cc(C(F)(F)F)c4)nnc3s2)cc1 | -33.3% (active) | 71.1% | 46.7% | 29.2% | -40% (active) | 11.6% | 69.8% | -18.5% (active) | 87% | 93%
Cc1cc(Cl)ccc1Nc1nc(C(F)(F)F)ccc1C(=O)N/N=C/c1ccc(Cl)cc1 | -20.6% (active) | 3.77% (active) | 4.31% (active) | -43.3% (active) | 9.18% (active) | -1.46% (active) | -23.1% (active) | -21.1% (active) | -18.8% (active) | -20.1% (active)
COc1ccc2cc(-c3nc4ccccc4[nH]3)c(=O)oc2c1 | 22.1% | 77.3% | 92.3% | 94.2% | 119% | 86.2% | 82.2% | 95.6% | 95.3% | 97.7%
Fc1ccccc1C1c2ccccc2-c2nccn21 (stereo not given) | 99.5% | 96.1% | 97.1% | 93.7% | 97.4% | 112% | 66.5% | 90.9% | 96.9% | 87.4%
O=C(c1ccc(N2CCOCC2)cc1[N+](=O)[O-])N1CCOCC1 | 17.9% | 18.9% | 145% | 99.4% | 116% | 100% | 20.1% | 104% | 104% | 116%
COc1cc2c(cc1OC)C(=O)/C(=C/c1cccc(OCC(=O)c3ccccc3)c1)C2 | 44.1% | 94.4% | 88.8% | -19.2% (active) | 122% | 96.9% | 93.4% | 103% | 38% | 55.3%
COc1ccc(CNC(=O)c2c(C)n([O-])c3ccc(OC)cc3[n+]2=O)cc1 | 102% | 87.8% | 108% | 21.9% | 104% | 111% | 230% | 104% | 100% | 103%
COC(=O)[C@H]1[C@H]2C[C@@H]3c4[nH]c5cc(OC)ccc5c4CCN3C[C@H]2C[C@@H](OC(=O)/C=C/c2cc(OC)c(OC)c(OC)c2)[C@@H]1OC | 66.2% | 90.4% | 63.3% | 69.2% | 46.4% | 68.5% | 30.9% | 81.7% | 5.36% (active) | 8.49% (active)
CC(NC(N)=S)c1ccccc1 (stereo not given) | 120% | 103% | 98.3% | 93.2% | 99% | 108% | 104% | 98.1% | 129% | 98.8%
O=C(O)CCNS(=O)(=O)c1ccc(-c2ccccc2)cc1 | 0.624% (active) | 91.6% | 95% | 92.8% | 136% | 97.9% | 104% | 115% | 111% | 118%
Cc1cc(C)nc(NS(=O)(=O)c2ccc(Nc3nc4nc(SCc5ccccc5)nc(-c5ccc(O)cc5)c4c(=O)[nH]3)cc2)n1 | 92% | 96% | 102% | 97% | 105% | 104% | 85.9% | 90.7% | 71.2% | 73.8%
COc1ccc(C(=O)COc2ccc(/C=C3\Oc4ccc5ccccc5c4C3=O)cc2)cc1 | 77.9% | 90.9% | 91.8% | -2.22% (active) | 142% | 156% | 96% | 102% | -21.9% (active) | 50.4%
CC1CN(C2CCCCC2)C(=O)NC1=O (stereo not given) | 100% | 110% | 92.1% | 82% | 101% | 106% | 103% | 87.9% | 106% | 85%
Nc1ccc2c(c1Br)Cc1ccccc1-2 | 94.2% | 68% | 86.6% | 54.4% | 123% | 95.8% | 98.6% | 86.8% | 53.2% | 68.4%
COC(=O)C1(NC(=O)CNC(=O)OCc2ccccc2)CCCC1 | 102% | 98.2% | 95.4% | 93.1% | 99.9% | 105% | 100% | 96.9% | 101% | 111%
NS(=O)(=O)N(c1cc(C(F)(F)F)cc(C(F)(F)F)c1)C1CCN(Cc2ccc(C(F)(F)F)cc2)CC1 | 28% | 16.2% | 55.1% | 64.6% | 67% | 69.5% | 66.2% | 28.2% | 23.6% | 20.3%
COc1ccc(C2CC(c3ccc4c(c3)OCO4)=NN2C=O)cc1 (stereo not given) | 100% | 91.7% | 106% | 87.4% | 93.4% | 103% | 102% | 91.2% | 93.9% | 101%
CC(=O)OC1Oc2cc(C)c(C)cc2-c2oc(=O)c(-c3ccccc3)cc21 (stereo not given) | 17.3% | 40.5% | 43.6% | 16.5% | 13.9% | 34% | 24.8% | -1.55% (active) | -37.8% (active) | -20.4% (active)
